# PubChem BioAssay AID743088 (The Scripps Research Institute Molecular Screening Center, 2013)
# Values without a mark were called inactive.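 Rule for the calls: active = binding inhibited by at least 50%, or stimulated by at least 50%, shown as inhibition of -50% or lower; inactive = the rest.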
# Test system: Phorbol Ester
# Assay: off-target binding across receptor panel, profiling panel, selectivity assay for AVPR1a antagonist project, biochemical, Panlabs HitProfilingScreen (AID 743088)
# Conditions: Panlabs radioligand binding panel, 30 targets, at 10 µM, hits give high values
structure (smiles),measurement,value
O=C(C1CCN(c2ccc(Cl)cn2)CC1)N(CC1CC1)c1ccc(Cl)cc1,inhibition of binding,-13%
